Experimental data as given in PubChem BioAssay AID1346428 (National Center for Advancing Translational Sciences (NCATS), 2018).
The whole screen tested about 48,000 compounds, of which about 1,200 (2.5%) were called active. About 2% were inconclusive and are not listed. This is one part of a sample in which actives are shown more often than they occur.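 The calls were made as follows: active = activation of at least 60% and not above a set upper limit (about 1 call in 100 departs from these limits); inconclusive = activation of 40% to 60%, or above that upper limit; inactive = activation under 40%.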

Each compound was assayed against Probable G-protein coupled receptor 32 (Homo sapiens) (UniProt O75388) (assay: qHTS for Agonists of Human Resolvin D1 Receptor DRV1). Conditions: CHO-K1 GPR32 beta-arrestin PathHunter luminescence, 90 min; at 76.9 µM; hits give high values; zero percent set by DMSO-only wells.
Outline: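 Step 1: seed CHO-K1 GPR32 beta-arrestin cells, 2,500/well, overnight at 37 °C. Step 2: add compounds, 90 min at 37 °C. Step 3: detection reagent, 1 h ambient, then luminescence.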
Also: 0% is about no effect.

Chain of Probable G-protein coupled receptor 32 (Homo sapiens) (O75388 whole entry, looked up): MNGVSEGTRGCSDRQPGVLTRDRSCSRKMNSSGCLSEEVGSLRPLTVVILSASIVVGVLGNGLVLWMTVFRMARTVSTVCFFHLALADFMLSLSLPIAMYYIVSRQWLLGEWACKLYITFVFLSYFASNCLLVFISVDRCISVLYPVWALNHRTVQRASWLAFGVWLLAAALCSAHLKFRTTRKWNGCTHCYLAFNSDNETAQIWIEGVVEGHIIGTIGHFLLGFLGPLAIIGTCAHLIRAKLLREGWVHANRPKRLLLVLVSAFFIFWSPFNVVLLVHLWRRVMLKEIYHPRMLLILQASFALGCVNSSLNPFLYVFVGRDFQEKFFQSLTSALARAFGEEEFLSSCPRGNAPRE

activation, inactive:
Cc1ccccc1C(=O)NCc1nc(-c2ccc(Cl)cc2)no1 -2.46%
O=C(Nc1nc2c(s1)CCCC2)c1ccccc1F -7.97%
Cn1c(=O)n(C)c2cc(NS(=O)(=O)c3ccc(F)cc3)ccc21 7.69%
CC(Nc1ccc(-c2nc(-c3ccco3)no2)cc1[N+](=O)[O-])c1ccccc1 (stereo unspecified) -14.5%
COc1ccc(OC)c(NC(=O)C2CCCN(S(=O)(=O)c3ccc4c(c3)CCCC(=O)N4)C2)c1 (stereo unspecified) -4.17%
CC(=O)c1ccc(S(=O)(=O)N2CCC(Oc3ccc(-n4cnnn4)cc3)CC2)cc1 -8.41%
Cn1c(=O)c2c(SCC(=O)NCC3CCCO3)nc(-c3ccccc3F)nc2n(C)c1=O (stereo unspecified) -4.7%
COc1ccc(OCCCn2c(C3CC(=O)N(c4ccc(F)cc4)C3)nc3ccccc32)cc1 (stereo unspecified) 1.68%
Cc1ccc(NC(=O)c2ccc(CN3CC(=O)N4CCCCC4C3=O)cc2)c(Cl)c1 (stereo unspecified) -8.29%
CN1CC[C@H](c2c(O)cc(O)c3c(=O)cc(-c4ccccc4Cl)oc23)[C@H](O)C1 -16.5%
CCCCNC(=O)c1cc(-c2ccc(Cl)c(Cl)c2)on1 8.61%
COCCNC(=O)c1ccc2c(c1)N(Cc1cccc(Cl)c1)C(=O)c1ccccc1S2(=O)=O -32.3%
COc1cccc(NC(=O)C2CCN(c3cc(C)nc4c(-c5ccc(Cl)cc5)c(C)nn34)CC2)c1 -2.14%
CCC(C)c1ccc2oc(-c3ccc(NC(=O)c4cc5ccccc5o4)cc3)nc2c1 (stereo unspecified) -0.177%
O=C(CSc1n[nH]c(-c2ccccc2)n1)N1CCCCC1 7.63%
CC(=O)Nc1ccc(NC(=O)C2CCCN(S(=O)(=O)c3ccc4c(c3)CCCC(=O)N4)C2)cc1 (stereo unspecified) 16.8%
CC(C)CC(=O)Nc1nnc(S(=O)(=O)N(C)c2ccc(Cl)cc2)s1 -5.88%
COc1cccc(C(=O)NC2(C(F)(F)F)C(=O)Nc3c2c(=O)[nH]c(=O)n3-c2ccc(C)cc2)c1 (stereo unspecified) -5.74%
CCc1nc2c(cnn2-c2ccc(C)cc2)c(=O)n1-c1ccc(C)cc1 -4.43%
CCC(=O)N1CCc2cc(Br)cc(S(=O)(=O)NCc3ccc(Cl)cc3)c21 19.3%
Cc1ccc(C)c(N2CCN(CCCNC(=O)Nc3ccc(Cl)cc3)CC2)c1 37.2%
Cc1oc2ccc(O)c(CN3CCC(C)CC3)c2c1C(=O)Nc1ccccc1 17.2%
Cc1ccccc1OCc1ccc(-c2nc(C#N)c(N3CCCCC3)o2)o1 -28.2%
CCC(C(=O)OCCN(CC)CC)c1ccccc1 (stereo unspecified) 1.87%
COc1cccc(CNC(=O)Cc2csc3nc(-c4ccccc4)cn23)c1 -4.88%
Cc1ccc(Cl)cc1NC(=O)/C(C#N)=C\c1cn(Cc2ccc(F)cc2)c2ccccc12 7.85%
COc1ccc(-c2nc(CCNC(=O)c3ccc(Br)o3)cs2)cc1 6.04%
Cc1cccc(-n2ncc(C(=O)N3CCc4ccccc4C3)c2C2CCN(C(=O)OC(C)(C)C)CC2)c1 -17.8%
Cc1cc2nc(NC(=O)c3ccc(S(=O)(=O)N4CCOCC4)cc3)sc2cc1C -4.68%
CCOC(=O)c1c(NC(=O)/C(C#N)=C/c2ccccc2)sc2c1CCC2 13.3%
O=C(NC1CC(=O)N(c2ccc(F)cc2)C1)C1CCCCC1 (stereo unspecified) -2.56%
CCOc1ccc(C2CC(=O)c3c([nH]c(C(=O)OCc4ccccc4)c3C)C2)cc1 (stereo unspecified) 49.1%
COc1cccc(CNC(=O)c2cc(=O)[nH]c3ccc(S(=O)(=O)N4CCCCC4)cc23)c1 -3.54%
O=C(CCS(=O)(=O)c1ccc2c(c1)NC(=O)CO2)Nc1cccc(C(F)(F)F)c1 13.3%
CSc1ccc(CCNC(=O)c2cnn(-c3ccccc3)c2-n2cccc2)cc1 -2.99%
CCNC(=O)CC1C(=O)N(c2ccc(F)cc2)C(=O)N1Cc1ccc(C)cc1 (stereo unspecified) 0.37%
O=C(O)CCCc1ccccc1 6.7%
CSc1ccccc1-c1nnc(NC(=O)c2ccc3c(c2)OCCO3)o1 -21.8%
COc1ccc(CNC(=O)CCc2c(C)nn(-c3ccc(N4CCCC4)nn3)c2C)cc1 -8.15%
Cc1nc2ccc(S(=O)(=O)NC(C(=O)NCc3ccccc3Cl)C(C)C)cc2s1 (stereo unspecified) 7.27%
CC(C)(C)C1CCc2c(sc(NC(=O)c3ccccc3F)c2C(=O)N2CCCCC2)C1 (stereo unspecified) -35.6%
Cc1ccc2cccc(NC(=O)C(C)Oc3ccc(C)c(C)c3)c2n1 (stereo unspecified) -2.89%
CCOC(=O)c1ccc(NC(=O)c2nc(SCc3ccc(F)cc3)ncc2Cl)cc1 -27.7%
Cc1ccc(C)c(Oc2c(C(F)(F)F)oc3c(CN4CCN(C)CC4)c(O)ccc3c2=O)c1 -14.3%
Oc1c(C(c2ccccc2Cl)N2CCOCC2)sc2nc(-c3ccco3)nn12 (stereo unspecified) -11.9%
COc1ccc(NC(=O)Cn2c(=O)cc(C)c3c(C)nn(-c4cccc(Cl)c4C)c32)cc1OC -11.5%
COc1ccccc1NC(=O)Cn1cnc2ccc(S(=O)(=O)N3CCC(C)CC3)cc2c1=O 14.7%
O=C(Nc1nnc(C2CC(=O)N(c3ccc(Cl)cc3)C2)s1)c1ccco1 (stereo unspecified) -14.5%
COc1ccc(Cl)cc1N(C)C(=O)c1cc2c(=O)oc3ccc(C)cc3c2s1 29.1%
CCc1ccc(NC(=O)Cn2c(=O)n(CCC(=O)NCc3ccc4c(c3)OCO4)c(=O)c3ccccc32)cc1 -4.89%
COc1ccc(C)cc1Nc1nc2ccccc2c2nnc(C)n12 9.83%
CN(Cc1ccccc1)C(=O)c1cn(C)c2ccc(S(=O)(=O)N3CCCCC3)cc2c1=O 13.1%
Cc1cccc(N2CCN(C(=O)c3cnc(N4CCCC4)nc3C)CC2)c1C 36.6%
CCn1cc(C(=O)NCc2ccccc2)c(=O)c2cc(S(=O)(=O)N3CCCCC3)ccc21 0.542%
CCc1cccc(NC(=O)c2cc(-c3ccccc3)n[nH]2)c1 -0.275%
CCCCN(C)CCCNC(=O)CN1N=C(c2ccc(OC)cc2)CCC1=O 11.3%
COc1cccc(CNC(=O)CN2C(=O)CCc3cc(S(=O)(=O)N4CCOCC4)ccc32)c1 0%
Cn1nnnc1SCCNCc1ccc(Cl)c(Cl)c1 -5.94%
COc1cccc(CNC(=O)Cn2ncn3c(cc4ccccc43)c2=O)c1 -1.19%
CCOc1cccc(NC(=O)CSc2ncc(-c3ccc(Cl)cc3)[nH]2)c1 -15.1%
CCN(CCCNC(=O)c1cc2cc3cc(OC)ccc3nc2s1)c1ccccc1 -15.5%
Cc1cccc(CNS(=O)(=O)c2ccc(-c3cnc(C4CC4)o3)cc2)c1 -14.5%
COc1ccc(OC)c(NC(=O)CSc2nc3ccccc3nc2N2CCCCC2)c1 -20.5%
Cc1ccc(C)c(N2CCN(C(=O)Cn3nc(C)c4sc5ccccc5c4c3=O)CC2)c1 -8.71%
Cc1cc(C)cc(OC(C)C(=O)Nc2nc3c(s2)CCCC3)c1 (stereo unspecified) -14.5%
COc1ccccc1N1CCN(CCCNC(=O)c2cnn(-c3ccccc3Cl)c2C2CCN(C(=O)OC(C)(C)C)CC2)CC1 -18.9%
COC(=O)c1ccc(NC(=O)CCc2c(C)nc3c(c(C)nn3-c3ccc(C)cc3)c2C)cc1 -18.2%
COc1cccc(NC(=O)Nc2ccc3c(c2)N(C)C(=O)c2ccccc2S3)c1 4.16%
CCOC(=O)c1ccc(N2C(=O)c3n[nH]c(C)c3C2c2ccc(O)c(OC)c2)cc1 (stereo unspecified) 21.2%

activation, active:
Cc1csc2nc(COc3ccc(NC(=O)COc4ccccc4)cc3)cc(=O)n12 63.9%
OCc1cnc(SCc2ccc(F)cc2)n1Cc1ccc(F)cc1 109%
COc1cccc(CNC(=O)CCc2nc(-c3ccc(C)cc3)no2)c1 92.5%
Cc1cc(Nc2cccc(C(F)(F)F)c2)nc2ccc(NC(=O)c3ccc(=O)[nH]c3)cc12 112%
CCOC(=O)c1ccc(NC(=O)C2CCN(S(=O)(=O)c3ccc4c(c3)CCCC(=O)N4)CC2)cc1 68.9%
CCC(=O)N1CCc2cc(S(=O)(=O)NC(CC(C)C)C(=O)NCCc3cccc(C)c3)ccc21 (stereo unspecified) 64.6%
CC1CCCN(Cc2c(O)ccc3c(=O)c(Oc4ccc(C(C)(C)C)cc4)c(C(F)(F)F)oc23)C1 (stereo unspecified) 64.7%
CN1CCC[C@@H]1CCO[C@](C)(c1ccccc1)c1ccc(Cl)cc1 68.2%
Cc1cc(F)ccc1NS(=O)(=O)c1ccc(-n2cccn2)cc1 106%
COc1cc(CNCCSc2nnnn2C)ccc1OCc1ccc(Cl)cc1Cl 60%
CCCn1ccc2c(OCC(=O)NCc3ccc(F)cc3)cccc2c1=O 76.6%
CCCCCCc1ccc(O)cc1O 89.2%
O=C(Nc1nnc(S(=O)(=O)N2CCCCCC2)s1)c1cccc(Br)c1 115%
O=C(OCc1ccccc1)c1ccc(O)cc1 68.1%
CCOc1cc(C2c3c(-c4ccc(Br)cc4)n[nH]c3C(=O)N2c2ccc(Cl)cc2)ccc1O (stereo unspecified) 85.1%
Cc1ccc(OCC(=O)Nc2ccc(Cl)c(-c3nc4ccccc4[nH]3)c2)cc1C 70.6%
CCC1CCCCN1Cc1c(O)ccc2c(=O)c(Oc3ccccc3Cl)c(C(F)(F)F)oc12 (stereo unspecified) 102%
